The whole screen tested about 5,500 compounds, of which about 2,000 (36%) were called active. Inconclusive results (about 18%) are left out. Cut-off read from the data, not from the text of the source: active = normalized growth mostly below about 0.91 (no sharp cut-off); inconclusive = no clear call, values can overlap the other calls; inactive = mostly above about 0.92. Some of the results follow.
Assay: chemical genetic growth profiling, strain panel (AID 1159580);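 note: tested at 20 µM; growth read once vehicle control cultures reached saturation at 30 °C; 1 = growth at the plate median or of vehicle wells; lower values mean less growth of the strain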
Conditions: growth OD

Measured: normalized growth

O=C(O)c1cc(=O)c2cccc(O)c2[nH]1
inactive: S. cerevisiae deletion strains, locus YJR075W, strain HOC1, hits give low values 0.974 | S. cerevisiae deletion strains, locus YKL009W, strain mrt4, hits give low values 0.965 | S. cerevisiae deletion strains, locus YKL068W, hits give low values 0.976 | S. cerevisiae deletion strains, locus YKL085W, strain MDH1 (second series), hits give low values 0.964 | S. cerevisiae deletion strains, locus YKL085W, strain MDH1, hits give low values 0.964 | S. cerevisiae deletion strains, locus YKL160W, strain elf1, hits give low values 1.05 | S. cerevisiae deletion strains, locus YKL190W, strain CNB1, hits give low values 0.982 | S. cerevisiae deletion strains, locus YKR001C, strain vps1, hits give low values 1 | S. cerevisiae deletion strains, locus YKR026C, strain gcn3, hits give low values 1.01 | S. cerevisiae deletion strains, locus YKR091W, strain srl3, hits give low values 1.01 | S. cerevisiae deletion strains, locus YLL001W, strain dnm1, hits give low values 1.02 | S. cerevisiae deletion strains, locus YLL026W, hits give low values 1.02 | S. cerevisiae deletion strains, locus YLL041C, strain sdh2, hits give low values 1 | S. cerevisiae deletion strains, locus YLR027C, strain aat2, hits give low values 0.996 | S. cerevisiae deletion strains, locus YLR039C, strain RIC1, hits give low values 0.968 | S. cerevisiae deletion strains, locus YLR058C, strain SHM2, hits give low values 0.987 | S. cerevisiae deletion strains, locus YLR102C, strain apc9, hits give low values 0.979 | S. cerevisiae deletion strains, locus YLR113W, strain HOG1, hits give low values 0.99 | S. cerevisiae deletion strains, locus YLR221C, strain rsa3, hits give low values 0.995 | S. cerevisiae deletion strains, locus YLR258W, strain gsy2, hits give low values 1.03 | S. cerevisiae deletion strains, locus YLR262C, strain YPT6 (second series), hits give low values 1.01 | S. cerevisiae deletion strains, locus YLR262C, strain YPT6, hits give low values 0.971 | S. cerevisiae deletion strains, locus YLR268W, strain sec22, hits give low values 0.916 | S. cerevisiae deletion strains, locus YLR320W, strain mms22, hits give low values 1.01 | S. cerevisiae deletion strains, locus YLR330W, strain CHS5, hits give low values 0.991 | S. cerevisiae deletion strains, locus YLR342W, strain FKS1 (second series), hits give low values 1.08 | S. cerevisiae deletion strains, locus YLR342W, strain FKS1, hits give low values 1.02 | S. cerevisiae deletion strains, locus YLR357W, strain rsc2, hits give low values 1.05 | S. cerevisiae deletion strains, locus YLR370C, strain arc18, hits give low values 1.04 | S. cerevisiae deletion strains, locus YLR371W, strain rom2, hits give low values 0.98 | S. cerevisiae deletion strains, locus YLR384C, strain iki3, hits give low values 1.02 | S. cerevisiae deletion strains, locus YLR418C, strain cdc73, hits give low values 1.03 | S. cerevisiae deletion strains, locus YML016C, strain PPZ1, hits give low values 1 | S. cerevisiae deletion strains, locus YML032C, strain rad52, hits give low values 0.961 | S. cerevisiae deletion strains, locus YML120C, strain ndi1, hits give low values 1.01 | S. cerevisiae deletion strains, locus YML124C, strain tub3, hits give low values 0.977 | S. cerevisiae deletion strains, locus YMR058W, strain fet3, hits give low values 1.02 | S. cerevisiae deletion strains, locus YMR078C, strain ctf18, hits give low values 0.991 | S. cerevisiae deletion strains, locus YMR125W, strain sto1, hits give low values 1.02 | S. cerevisiae deletion strains, locus YMR129W, hits give low values 1.02 | S. cerevisiae deletion strains, locus YMR205C, strain PFK2, hits give low values 1.02 | S. cerevisiae deletion strains, locus YMR223W, strain ubp8, hits give low values 1.03 | S. cerevisiae deletion strains, locus YMR231W, strain pep5, hits give low values 1.01 | S. cerevisiae deletion strains, locus YMR263W, strain SAP30, hits give low values 0.975 | S. cerevisiae deletion strains, locus YMR307W, strain GAS1, hits give low values 1.09 | S. cerevisiae deletion strains, locus YNL067W, strain RPL9B, hits give low values 0.967 | S. cerevisiae deletion strains, locus YNL071W, strain lat1, hits give low values 1.02 | S. cerevisiae deletion strains, locus YNL128W, strain TEP1, hits give low values 0.983 | S. cerevisiae deletion strains, locus YNL153C, strain GIM3, hits give low values 0.97 | S. cerevisiae deletion strains, locus YNL183C, strain NPR1, hits give low values 0.917 | S. cerevisiae deletion strains, locus YNL209W, strain ssb2, hits give low values 0.999 | S. cerevisiae deletion strains, locus YNL233W, strain BNI4, hits give low values 0.97 | S. cerevisiae deletion strains, locus YNL248C, strain rpa49, hits give low values 1.03 | S. cerevisiae deletion strains, locus YNL250W, strain rad50, hits give low values 0.967 | S. cerevisiae deletion strains, locus YNL271C, strain bni1, hits give low values 0.976 | S. cerevisiae deletion strains, locus YNL298W, strain CLA4, hits give low values 0.987 | S. cerevisiae deletion strains, locus YNL307C, strain MCK1, hits give low values 0.981 | S. cerevisiae deletion strains, locus YNL322C, strain KRE1 (second series), hits give low values 1.03 | S. cerevisiae deletion strains, locus YNL322C, strain KRE1, hits give low values 0.984 | S. cerevisiae deletion strains, locus YNR049C, strain mso1, hits give low values 1.02 | S. cerevisiae deletion strains, locus YNR052C, strain pop2, hits give low values 1 | S. cerevisiae deletion strains, locus YOL006C, strain TOP1, hits give low values 1.02 | S. cerevisiae deletion strains, locus YOL012C, strain htz1 0.728 | S. cerevisiae deletion strains, locus YOL147C, strain pex11, hits give low values 0.985 | S. cerevisiae deletion strains, locus YOR001W, strain rrp6, hits give low values 0.956 | S. cerevisiae deletion strains, locus YOR061W, strain CKA2, hits give low values 0.992 | S. cerevisiae deletion strains, locus YOR069W, strain VPS5, hits give low values 0.991 | S. cerevisiae deletion strains, locus YOR070C, strain gyp1, hits give low values 1.02 | S. cerevisiae deletion strains, locus YOR080W, strain dia2, hits give low values 1.01 | S. cerevisiae deletion strains, locus YOR083W, strain WHI5, hits give low values 1.05 | S. cerevisiae deletion strains, locus YOR106W, strain vam3, hits give low values 1.03 | S. cerevisiae deletion strains, locus YOR136W, strain idh2, hits give low values 0.99 | S. cerevisiae deletion strains, locus YOR144C, strain elg1, hits give low values 0.99 | S. cerevisiae deletion strains, locus YOR184W, strain ser1, hits give low values 0.972 | S. cerevisiae deletion strains, locus YOR231W, strain MKK1, hits give low values 0.982 | S. cerevisiae deletion strains, locus YOR265W, strain rbl2, hits give low values 1.01 | S. cerevisiae deletion strains, locus YOR270C, strain vph1, hits give low values 0.995 | S. cerevisiae deletion strains, locus YOR290C, strain snf2, hits give low values 1.06 | S. cerevisiae deletion strains, locus YOR316C, strain cot1, hits give low values 0.966 | S. cerevisiae deletion strains, locus YPL051W, strain arl3, hits give low values 1.04 | S. cerevisiae deletion strains, locus YPL055C, strain LGE1, hits give low values 0.951 | S. cerevisiae deletion strains, locus YPL078C, strain atp4, hits give low values 1.04 | S. cerevisiae deletion strains, locus YPL106C, strain sse1, hits give low values 1.03 | S. cerevisiae deletion strains, locus YPL240C, strain hsp82, hits give low values 1.01 | S. cerevisiae deletion strains, locus YPL241C, strain CIN2, hits give low values 0.982 | S. cerevisiae deletion strains, locus YPL256C, strain CLN2, hits give low values 0.965 | S. cerevisiae deletion strains, locus YPR119W, strain clb2, hits give low values 0.987 | S. cerevisiae deletion strains, locus YPR141C, strain kar3, hits give low values 0.97 | S. cerevisiae deletion strains, locus YPR163C, strain tif3, hits give low values 0.989 | S. cerevisiae deletion strains, locus YPR167C, strain met16, hits give low values 0.973 | S. cerevisiae deletion strains, strain wtn01, hits give low values 0.995 | S. cerevisiae strains, strain wild type, hits give low values 1
